Out of some 410,000 compounds screened, about 6,400 (1.6%) were called active. About 20% were inconclusive and are not listed. For the sample, actives were picked, then their nearest neighbours and some compounds at random. Values without a mark were called inactive. Calls come from the whole dose curve; as a rule, active = well fitted inhibition curve with a large enough effect; inconclusive = small, poorly fitted or top-dose-only effect; inactive = no such curve, though single readings can be large or run the other way.
% is set by controls: 0 for no effect and ±100 for the full control effect; potency is the fitted concentration of half-maximal effect.

Sequence of Glucagon-like peptide 1 receptor (Homo sapiens) (P43220 whole entry, looked up): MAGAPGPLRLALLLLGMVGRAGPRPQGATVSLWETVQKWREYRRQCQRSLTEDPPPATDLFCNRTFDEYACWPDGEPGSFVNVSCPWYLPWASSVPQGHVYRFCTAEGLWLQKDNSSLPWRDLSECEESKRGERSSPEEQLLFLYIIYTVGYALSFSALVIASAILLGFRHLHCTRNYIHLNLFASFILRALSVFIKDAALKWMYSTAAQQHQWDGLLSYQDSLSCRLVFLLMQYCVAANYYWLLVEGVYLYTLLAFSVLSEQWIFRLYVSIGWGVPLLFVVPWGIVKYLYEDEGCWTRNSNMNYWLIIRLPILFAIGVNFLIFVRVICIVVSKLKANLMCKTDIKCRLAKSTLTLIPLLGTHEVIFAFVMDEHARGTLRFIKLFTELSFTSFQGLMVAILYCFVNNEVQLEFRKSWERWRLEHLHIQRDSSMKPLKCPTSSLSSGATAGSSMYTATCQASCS

The test has as its target Glucagon-like peptide 1 receptor (Homo sapiens) (UniProt P43220). As to the kind of experiment: qHTS of GLP-1 Receptor Inverse Agonists (Inhibition Mode). Note: nearly all actives have a fitted effect of over 55% in size. Particulars: HEK293 GLP-1R CRE-luciferase, luminescence, 24 h, GLP-1R form is constitutively active; series mostly up to 38.3 µM; activity change, negative = inhibition: at the top concentration. The procedure, abridged:
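Readout was luciferase luminescence, measured 12 min after detection reagent at room temperature. Beforehand, GLP-1R reporter HEK293 cells had sat 12 h, then received compounds for 24 hr at 37 deg C.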
(In qHTS, concentration-response curves come from the screen itself.)
Take `CC(=O)Nc1ccc(C=CC(=O)c2ccc([N+](=O)[O-])cc2)cc1`: the “activity change, negative = inhibition” value was -3.33%. Consider `S=C(NCc1ccc(Cl)cc1)NC12CC3CC(CC(C3)C1)C2`, for which the Potency was 8.91 µM (active). Turning to `CC(Nc1nc(N2CCN(CCO)CC2)nc2ccccc12)c1ccccc1` (stereo not given), the Potency was 4.47 µM (active). For the molecule `C=CC(COCc1ccccc1)N(Cc1ccccc1)S(=O)(=O)c1ccccc1Br` (stereo not given), the Potency was 10 µM (active). With `CC1(C(=O)NS(=O)(=O)c2ccccc2Cl)CCN1C(=O)c1cccc(F)c1` (stereo not given), the “activity change, negative = inhibition” value was 5.93%. Regarding `CCCC(=O)N1CCC1(C)C(=O)NCc1ccc(SC)cc1` (stereo not given), the “activity change, negative = inhibition” value was 23.8%. With `CN1CCN(S(=O)(=O)c2ccc(N3CCN(c4ccccc4O)CC3)c([N+](=O)[O-])c2)CC1`, the Potency is 10 µM (active). For `COc1ccc(C2CC(c3cccc(OC)c3)=NN2c2ccc(S(N)(=O)=O)cc2)cc1` (stereo not given), the “activity change, negative = inhibition” value is 27.5%.

Turning to `COc1ccc(C(=O)OCC(=O)N2CC(=O)Nc3ccccc32)cc1Br`, the “activity change, negative = inhibition” value is 17.7%. As to `O=c1[nH][nH]c2c1[C@H](c1ccc(Cl)cc1)O[C@H](CCc1ccccc1)C2`, the Potency is 10 µM (active).

Turning to `O=C(c1cccs1)N1CCN(Cc2ccc3c(c2)OCO3)CC1`, the “activity change, negative = inhibition” value was -17.2%. On to `COC(=O)CNC(=O)c1cc(-c2ccncc2)nc2ccccc12`, for which the “activity change, negative = inhibition” value is 6.15%.

Take `Cc1c(C(=O)NCC2CC2)sc(=O)n1Cc1cccc(F)c1`: the “activity change, negative = inhibition” value is 19.5%.

Consider `CCn1c(-c2cccnc2Cl)nc2cc(C)c(C)cc21`, for which the “activity change, negative = inhibition” value is -15.5%.

With `CN(c1ccc(OCC(=O)O)cc1)S(=O)(=O)c1ccc2ccccc2c1`, the “activity change, negative = inhibition” value is 3.29%. Regarding `O=C(CN1CCN(Cc2ccccc2)CC1)NC(c1ccccc1)c1ccccc1`, the Potency is 10 µM (active). As for `Cc1cccc(C)c1NC(=O)C(c1cccc2ccccc12)n1c(=O)c(-c2ccco2)nc2ccccc21` (stereo not given), the Potency entry was “inactive”. As to `COCCn1c(SCC(=O)Nc2ccc(F)cc2F)nc2c(c1=O)SCC2`, the “activity change, negative = inhibition” value was 14.7%.

For the molecule `N#Cc1ccc(C(C(=O)NCc2ccccc2)n2c(=O)c(-c3ccco3)nc3ccccc32)cc1` (stereo not given), the “activity change, negative = inhibition” value is -11.9%. `O=C(NCc1ccccc1)c1ccc(S(=O)(=O)Nc2cccc(C(F)(F)F)c2)cc1`: the Potency was 10 µM (active). Regarding `O=C(CN1CCCCCC1)Nc1ccc(Cl)cc1F`, the “activity change, negative = inhibition” value is -19.6%. In the case of `CSc1ccc(CCNC(=O)CS(=O)(=O)Cc2nc(-c3ccccc3F)oc2C)cc1`, the “activity change, negative = inhibition” value was 9.93%. The same measure, in the same setting: in the case of `c1ccc(-c2nnc(N3CCOCC3)c3ccccc23)cc1` it was 24.8%; in that of `OC[C@@H]1CN(Cc2cccs2)C[C@H](n2cnc3c(NC4CCCC4)ncnc32)O1`, 6.84%.

Take `O=C(NCc1ccc(Cl)cc1)NCc1ccc(Cl)cc1`: the activity change, negative = inhibition is -0.855% [at 7.66 µM]. With `O=C(O)C(=Cc1ccc([N+](=O)[O-])cc1)CCc1ccccc1`, the “activity change, negative = inhibition” value is 3.42%.

In the case of `CCOc1ccc(/C=N/NC(N)=S)cc1`, the “activity change, negative = inhibition” value is -13.1%.

As for `COc1cc(C2CC(=O)c3cnc(NC(C)=O)nc3C2)cc(OC)c1OC` (stereo not given), the “activity change, negative = inhibition” value was 30.8%.

As to `Cn1nc(N)c2ncc(C(Cl)(Cl)Cl)nc21`, the “activity change, negative = inhibition” value is 26.9%. Consider `O=S1(=O)CC(N2CCN(c3ccccn3)CC2)CN1Cc1ccc(F)cc1` (stereo not given), for which the “activity change, negative = inhibition” value was -6.64%. For the molecule `COc1ccc(CN2CCC(C)(Oc3cccc(F)c3)C2)c2ccccc12` (stereo not given), the Potency was 11.2 µM (active). With `N#C/C(=C(/O)COC(=O)COc1ccc(Cl)cc1)c1nc2ccccc2[nH]1`, the Potency was 10 µM (active).

For `CN1CCN(C(=O)c2ccc(-c3cc4nc(NCc5cccnc5)n(C)c(=O)c4s3)cc2)CC1`, the “activity change, negative = inhibition” value is 48.9%. `O=C(C1CCN(S(=O)(=O)c2ccc(Br)s2)CC1)N1CCN(C2CCCCC2)CC1`: the Potency was 10 µM (active).

On to `COc1ccccc1C(=O)NC(=S)Nc1ccc(N2CCOCC2)cc1`, for which the “activity change, negative = inhibition” value is -5.24%. `C[N+](C)(C)CCNC(=O)c1c[nH]c2ccccc12`: the “activity change, negative = inhibition” value was 15.7%. Regarding `Cn1nccc1C(=O)NC1CCCc2c1cnn2-c1ccc(F)cc1F` (stereo not given), the “activity change, negative = inhibition” value was 10%.

Consider `CCc1ccc(OCC(=O)NCC(c2ccc(Cl)cc2)N2CCCCC2)cc1` (stereo not given), for which the Potency was 8.91 µM (active). On to `CC(=O)NCCNC(=O)c1cc(-c2cccc3ccccc23)nc2ccccc12`, for which the “activity change, negative = inhibition” value is 14%. For the molecule `CC1(C)CC(=O)C=C(c2ccc(COC(=O)c3cc(F)cc(F)c3)cc2)C1=O`, the Potency result was “inactive”. For the molecule `CN(Cc1ccccc1)C(=O)CCC1CCN(C(=O)c2ccco2)CC1`, the “activity change, negative = inhibition” value is 5.45%.

Regarding `Fc1cccc(Cc2noc(CN3CCN(c4cnccn4)CC3)n2)c1`, the “activity change, negative = inhibition” value was -5.63%. As for `CCc1ccc(Nc2ncc3c(n2)CC(c2ccco2)CC3=O)cc1` (stereo not given), the “activity change, negative = inhibition” value is 16%. `Cc1ccc([C@H]2C[C@H](O)[C@@H](n3cc(COC(=O)c4ccccc4)nn3)CN2CC2CCCCC2)cc1`: the “activity change, negative = inhibition” value was 1.35%.

For the molecule `CN1OC[C@@H]2CN(C(=O)c3cccnc3)[C@H](c3ccc(N4CCCCC4)cc3)C[C@@H]21`, the “activity change, negative = inhibition” value is 22.9%. Turning to `COc1ccc(OC)c(CN2C(=O)CCC2(C)c2nnnn2Cc2ccccc2)c1` (stereo not given), the “activity change, negative = inhibition” value was 23.1%. On to `Cc1cccc(Nc2ccccc2C(=O)NCc2ccco2)c1C`, for which the Potency was 12.6 µM (active).

As for `CC(=O)Nc1ccc(NC(=O)CSCc2cnn(-c3ccccc3)c2-n2cccc2)cc1`, the “activity change, negative = inhibition” value was 0%. Turning to `CCOC(=O)C1CCCN(C(=O)c2ccc(N(C)C)cc2)CC1` (stereo not given), the “activity change, negative = inhibition” value was 18.7%. As to `CC1=NN(C(=O)Cc2ccc(C)cc2)C(O)(c2cccnc2)C1` (stereo not given), the “activity change, negative = inhibition” value is -31.7%.

The record behind these values is PubChem BioAssay AID624417 (National Center for Advancing Translational Sciences (NCATS), 2012).
